From PubChem BioAssay (NCI)
About 83,000 compounds went through this panel and 20% of them were active in at least one assay; those are over-represented in the sample as a whole.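 Each cell line was grown in a 96-well plate and treated with one concentration of compound for 48 hours. Values below 10 were considered active.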 Activity calls are given as the source filed them.

What was measured:
Assay in all cases: NCI-60 one-dose screen, 48 h (100 = growth as untreated, 0 = no growth, -100 = all killed)
SK-MEL-2 melanoma = conditions: 10 µM unless noted
EKVX NSCLC = conditions: 10 µM unless noted
SN12C renal = conditions: 10 µM unless noted
UO-31 renal = conditions: 10 µM unless noted
TK-10 renal = conditions: 10 µM unless noted
ACHN renal = conditions: 10 µM unless noted
CAKI-1 renal = conditions: 10 µM unless noted
A498 renal = conditions: 10 µM
HL-60(TB) leukemia = conditions: 10 µM unless noted
CCRF-CEM leukemia = conditions: 10 µM unless noted

Measured: growth

Clc1cccc(N2COOC3(OOC2)C2CC4CC(C2)CC3C4)c1
active: UO-31 renal -89.6% | CCRF-CEM leukemia -32.7%
inactive: SK-MEL-2 melanoma 98.3% | EKVX NSCLC 94.2% | SN12C renal 76% | TK-10 renal 40.9% | ACHN renal 62.1% | CAKI-1 renal 76.4% | A498 renal 110% | HL-60(TB) leukemia 20.2%

O=[N+]([O-])c1cc([N+](=O)[O-])c(Cl)cc1Cl
inactive: A498 renal 80.1%
active: SK-MEL-2 melanoma -43% | EKVX NSCLC -57.1% | SN12C renal -89% | UO-31 renal -93.9% | TK-10 renal -92.9% | ACHN renal -91.5% | CAKI-1 renal -81.2% | CCRF-CEM leukemia -36.3%

CN(C)CC(C(=O)Cc1ccccc1)c1ccccc1 (stereo unspecified)
inactive: SK-MEL-2 melanoma 82.2% | EKVX NSCLC 110% | SN12C renal 93.6% | ACHN renal 102% | CAKI-1 renal 82.1% | A498 renal 90.5% | CCRF-CEM leukemia 67.1%
active: UO-31 renal -74% | TK-10 renal -38.1%

NC(N)=N/N=C\c1c[nH]c2ccc(Br)cc12
inactive: SK-MEL-2 melanoma 99.9% | EKVX NSCLC 93.8% | SN12C renal 68.5% | UO-31 renal 86.1% | TK-10 renal 116% | ACHN renal 95.4% | CAKI-1 renal 101% | A498 renal 89.7% | HL-60(TB) leukemia 93.5% | CCRF-CEM leukemia 78.6%

CNC(=O)Oc1cccc(C(F)(F)F)c1
inactive: SK-MEL-2 melanoma 106% | EKVX NSCLC 139% | SN12C renal 93.7% | UO-31 renal 96.3% | TK-10 renal 105% | ACHN renal 114% | CAKI-1 renal 117% | A498 renal 106% | HL-60(TB) leukemia 114% | CCRF-CEM leukemia 90.6%

CC[C@H](C)[C@H](NC(=O)[C@H]1CCCCN1C)C(=O)N(C)[C@H](C[C@@H](OC(C)=O)c1nc(C(=O)N[C@@H](Cc2ccccc2)C[C@H](C)C(=O)OC)cs1)C(C)C
active: A498 renal 7.53% | CCRF-CEM leukemia 4.02%
inactive: SK-MEL-2 melanoma 42.8% | EKVX NSCLC 36.7% | SN12C renal 37.2% | UO-31 renal 40.3% | TK-10 renal 18.1% | ACHN renal 13.6% | CAKI-1 renal 32.2%

O=C1C2C(C(=O)[N]1[Hg][c]1ccccc1)C1(Cl)C(Cl)=C(Cl)C2(Cl)C1(Cl)Cl (stereo unspecified)
active: EKVX NSCLC -7.36% | SN12C renal -71.7% | UO-31 renal -77.1% | TK-10 renal -95.9% | ACHN renal -98.5% | CAKI-1 renal -87.5% | HL-60(TB) leukemia -18.4% | CCRF-CEM leukemia -23.8%
inactive: SK-MEL-2 melanoma 50.8% | A498 renal 32.8%

CC(CC1CCCCC1)NCc1ccccc1 (stereo unspecified)
inactive: SK-MEL-2 melanoma 102% | EKVX NSCLC 99.1% | SN12C renal 94% | UO-31 renal 66.2% | TK-10 renal 94.2% | ACHN renal 96.1% | CAKI-1 renal 99.9% | A498 renal 89.5% | CCRF-CEM leukemia 100%

CCN1C(=O)C(=C/C=C/c2ccccc2)C(=O)N(CC)C1=O
active: CCRF-CEM leukemia -14.1%
inactive: SK-MEL-2 melanoma 99.9% | EKVX NSCLC 112% | SN12C renal 75.8% | UO-31 renal 70.1% | TK-10 renal 94.3% | ACHN renal 70.3% | CAKI-1 renal 87.8% | A498 renal 94.3%

CC12CCC=CC1CCC1C2CCC2(C)C(c3ccc(=O)oc3)CCC12O (stereo unspecified)
active: SK-MEL-2 melanoma -34.4% | EKVX NSCLC -90.1% | SN12C renal -18.8% | UO-31 renal -94.5% | TK-10 renal -69.8% | ACHN renal -89.9% | CAKI-1 renal -61.3% | A498 renal -19.9% | HL-60(TB) leukemia -28% | CCRF-CEM leukemia -16.6%

COc1cc(/C=C/[N+](=O)[O-])cc(OC)c1
active: UO-31 renal -82.3% | TK-10 renal -13.9% | ACHN renal -48.9% | A498 renal -4.1% | HL-60(TB) leukemia -20.3% | CCRF-CEM leukemia -7.03%
inactive: SK-MEL-2 melanoma 59.6% | EKVX NSCLC 59.4% | SN12C renal 44.7% | CAKI-1 renal 44.2%

C[N+]12CN3CN(CN(C3)C1)C2
inactive: SK-MEL-2 melanoma 96.2% | EKVX NSCLC 96.4% | SN12C renal 112% | UO-31 renal 95.5% | TK-10 renal 128% | ACHN renal 108% | CAKI-1 renal 83.6% | A498 renal 109% | HL-60(TB) leukemia 142% | CCRF-CEM leukemia 73.8%

Clc1cc(N2CC2)nc(N2CC2)n1
active: CAKI-1 renal 5.82%
inactive: SK-MEL-2 melanoma 91% | EKVX NSCLC 107% | SN12C renal 48.5% | UO-31 renal 74.7% | TK-10 renal 104% | ACHN renal 22.2% | A498 renal 104% | CCRF-CEM leukemia 54.8%

Cc1cc(N(CCCl)CCCl)ccc1C=Nc1cccnc1
inactive: SK-MEL-2 melanoma 101% | EKVX NSCLC 104% | SN12C renal 57.2% | UO-31 renal 70.3% | TK-10 renal 56.1% | ACHN renal 48.3% | CAKI-1 renal 12.7% | CCRF-CEM leukemia 61.4%
active: A498 renal -72.3%

COc1cc2c(cc1OCCCCn1c(-c3cccs3)nc3ccccc31)N=C[C@@H]1CCCN1C2=O
active: SK-MEL-2 melanoma -52.4% | EKVX NSCLC 4.43% | SN12C renal 2.49% | UO-31 renal -58.3% | TK-10 renal -22.8% | ACHN renal -10% | CAKI-1 renal -22% | A498 renal -53.9% | HL-60(TB) leukemia -18.7% | CCRF-CEM leukemia -25.7%

O=C(O)C1C(C(=O)O)C2(Cl)C(Cl)=C(Cl)C1(Cl)C2(Cl)Cl.[Hg] (stereo unspecified)
inactive: SK-MEL-2 melanoma 102% | EKVX NSCLC 102% | SN12C renal 87.4% | UO-31 renal 111% | TK-10 renal 144% | ACHN renal 99% | CAKI-1 renal 101% | A498 renal 149% | CCRF-CEM leukemia 71.8%

ClCCN(CCCl)c1ccc(-n2cnc3c(Cl)ncnc32)cc1
active: UO-31 renal -85.9% | ACHN renal -82.1% | CAKI-1 renal -88.2% | HL-60(TB) leukemia -9.68%
inactive: SK-MEL-2 melanoma 69% | EKVX NSCLC 28.7% | SN12C renal 47.8% | TK-10 renal 84.7% | A498 renal 95.2% | CCRF-CEM leukemia 13.1%

CCOC(=S)S[C@H]1C[C@@H]2[C@H](CC[C@]3(C)C(=O)CC[C@@H]23)[C@@]2(C)CCC(=O)C=C12
inactive: SK-MEL-2 melanoma 116% | EKVX NSCLC 102% | SN12C renal 93.9% | UO-31 renal 97.3% | TK-10 renal 100% | ACHN renal 109% | CAKI-1 renal 99.6% | A498 renal 110% | HL-60(TB) leukemia 101% | CCRF-CEM leukemia 107%

CN1C(=O)N[C@H]2[C@@H]3NC(=O)c4ccc(Br)n4[C@@H]3C[C@]21O
active: SK-MEL-2 melanoma -55.5% | EKVX NSCLC -17.4% | SN12C renal -14.1% | UO-31 renal 9.15% | TK-10 renal -16.7% | ACHN renal -24.6% | CAKI-1 renal 6.74% | A498 renal -47.8% | CCRF-CEM leukemia -15%

CC[C@]12C=CCN3CC[C@]4(C(=C(C(=O)OC)C1)Nc1cc(OC)c(OC(C)=O)cc14)[C@@H]32
inactive: SK-MEL-2 melanoma 41.5% | EKVX NSCLC 55.6% | UO-31 renal 28.6% | TK-10 renal 21.4% | ACHN renal 21.4% | CAKI-1 renal 21%
active: SN12C renal 8.6% | A498 renal -7.74% | HL-60(TB) leukemia -8.44% | CCRF-CEM leukemia 0.65%

c1cnc2[nH]cc(-c3csc(-c4cn(CCCCN5CCOCC5)c5ccccc45)n3)c2c1
active: HL-60(TB) leukemia -58.2%
inactive: SK-MEL-2 melanoma 87.8% | EKVX NSCLC 64% | SN12C renal 67% | UO-31 renal 25.4% | TK-10 renal 64.4% | ACHN renal 32.4% | CAKI-1 renal 44.3% | A498 renal 56.8% | CCRF-CEM leukemia 10.1%
